About 11,000 (3.5%) of roughly 310,000 compounds were called active. Not shown: some 8% with an inconclusive outcome. Calls come from the whole dose curve; as a rule, active = well fitted inhibition curve with a large enough effect; inconclusive = small, poorly fitted or top-dose-only effect, or effect the other way; inactive = flat fitted curve, though single readings scatter. Many of the other results were omitted from the sample, so actives are more common in it than they were.
Assay: VP16 counterscreen qHTS for inhibitors of ROR gamma transcriptional activity;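 note: Gal4-VP16 expression switched on by copper sulfate through the metallothionein promoter; nearly all actives have a fitted effect of over 50% in size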
Details: Drosophila S2 Gal4-VP16 UAS-luciferase, luminescence, 20 h; series mostly up to 53.6 µM; activity, negative = inhibition: at the top concentration
% is set by controls: 0 for no effect and ±100 for the full control effect; potency is the fitted concentration of half-maximal effect.

Compound | activity, negative = inhibition | Potency
O=C(c1ccco1)N1CCN(Cc2cccc(C(F)(F)F)c2)CC1 | -1.59% (inactive) | 
CCOC(=O)c1c(-c2ccccc2)csc1NC(=S)NC(=O)c1ccccc1 |  | 6.31 µM (active)
O=C(Oc1ccc(Br)cc1)c1cccnc1 | -1.3% (inactive) | 
CN(Cc1ccc(F)cc1Cl)S(=O)(=O)c1cccs1 | -4.3% (inactive) | 
COc1ccc(/C=N/NC(=O)C2CC2)c(OC)c1OC | -0.0485% (inactive) | 
CCOC(=O)c1c(C)[nH]c(C)c1S(=O)(=O)N(C)CC(=O)Nc1ccccc1C | 0% (inactive) | 
CCCOc1ccc(CNC(=O)C2CCN(c3nn4c(=O)cc(C)nc4s3)CC2)cc1 | -5.78% (inactive) | 
O=C(N/N=C/c1ccoc1)c1ccc(Cl)cc1Cl | -4.59% (inactive) | 
CCn1c(=O)c2ccccc2n(CC(=O)N2CCCc3ccccc32)c1=O | -5.13% (inactive) | 
Cc1cc(-c2n[nH]c(=S)n2-c2ccc(C)c(C)c2)no1 | -17.5% (inactive) | 
Cc1cccc(-c2nc(CS(=O)CC(=O)NC(C)CCc3ccccc3)c(C)o2)c1 (stereo unspecified) | 3.03% (inactive) | 
O=C(Nc1nc2ccc([N+](=O)[O-])cc2s1)c1ccncc1 | -3.85% (inactive) | 
CCCc1cc(C(=O)N2CCCC(CO)(CCCc3ccccc3)C2)n(C)n1 (stereo unspecified) | 3.03% (inactive) | 
Cc1cc(Cl)c(S(=O)(=O)NCc2cccnc2)cc1OCC(N)=O | 12.9% (inactive) | 
O=C(Cc1ccccc1)Nc1ccc(C(=O)Nc2ccccc2C(=O)O)cc1 | 5.24% (inactive) | 
COc1cccc(/C=N/NC(=O)c2cccc([N+](=O)[O-])c2)c1OS(=O)(=O)c1ccc(C)cc1 | -1.03% (inactive) | 
N#CC1(NC(=O)COC(=O)CCN=C2NS(=O)(=O)c3ccccc32)CCCCC1 | -10% (inactive) | 
COc1ccc(C2=Nn3c(nnc3-c3ccccc3O)SC2)cc1 | -17% (inactive) | 
O=C(Nc1ccc(O)cc1)c1ccc(NC(=O)c2ccco2)cc1 | 21.4% (inactive) | 
CCc1nccn1CCC(=O)N1CCCC(N2CCN(c3ccccc3F)CC2)C1 (stereo unspecified) | -2.05% (inactive) | 
CCC(C(=O)NC1CCCCC1)N(C(=O)c1snc(C(N)=O)c1N)c1ccc(OC)cc1OC (stereo unspecified) | 0.216% (inactive) | 
S=c1[nH]nc(-c2cccnc2)n1/N=C/C(Cl)=C\c1ccccc1 |  | 7.08 µM (active)
Oc1ccccc1C=NC1CCCCC1N=Cc1ccccc1O (stereo unspecified) | 5.08% (inactive) | 
COc1cccc(-c2nc(CS(=O)CC(=O)NCc3ccc(F)cc3)c(C)o2)c1 (stereo unspecified) | -0.425% (inactive) | 

Compound | activity, negative = inhibition | Potency
Cc1ccc(S(=O)(=O)N2CCOCC2)cc1C(=O)NC(=S)N(Cc1ccccc1)C(C)C |  | 3.98 µM (active)
COc1ccc(N(C(=O)c2cccnc2)S(=O)(=O)c2ccc(OC)c(OC)c2)cc1 | -4.37% (inactive) | 
Cc1cccc(NC(=S)N2CCC(O)CC2)c1C | -7.46% (inactive) | 
CCOC(=O)c1c(-c2ccc(C)cc2)csc1/N=C(\C)C1=C(O)c2ccccc2C1=O | 3.7% (inactive) | 
O=C(NCc1cccc(Cl)c1)C1CCC(=O)N(C2CC2)C1 (stereo unspecified) | -5.17% (inactive) | 
CCc1ccc(/C=N/NC(=O)c2ccc(OC3CCCC3)cc2)s1 |  | 11.2 µM (active)
S=C(NCCCc1ccccc1)Nc1ccc(Br)cc1 |  | 10 µM (active)
O=C(CCCCCNC(=O)c1ccccc1)N/N=C/c1ccccc1 | -1.19% (inactive) | 
C/C(=N\NC(=O)c1ccoc1C)c1ccccc1O |  | 0.708 µM (active)
CSCCC(NS(=O)(=O)c1ccccc1F)C(=O)N1CC=C(c2ccccc2)CC1 (stereo unspecified) | -0.385% (inactive) | 
O=C(CSc1ccc(-c2ccco2)nn1)Nc1cccc(F)c1 | -2.6% (inactive) | 
Oc1ccc(Cl)cc1/C=N/c1nc2ccccc2[nH]1 | -9.3% (inactive) | 
C#CCOc1ccc(/C=C2/C(=O)ON=C2C)cc1OCC | -17.6% (inactive) | 
Cc1ccc(NC(=S)NCCc2ccc(Cl)cc2)c(C)c1 |  | 3.16 µM (active)
COc1ccccc1/C=C/C(=O)NC1CC2CCC1C2 (stereo unspecified) | 22.3% (inactive) | 
COc1ccc(C(=O)NC(=S)Nc2ccc(N3CCCC3)cc2)cc1OC |  | 0.891 µM (active)
Cc1nn(CCCC(=O)NCc2ccccc2Cl)c(=O)c2nccn12 | -1.04% (inactive) | 
CCOC(=O)c1cccnc1NC(=O)c1ccncc1 | -16% (inactive) | 
Cc1cc(C)nc(N/N=C/c2c(CO)cnc(C)c2O)n1 | -10.3% (inactive) | 
Fc1ccc(Br)cc1/C=N/n1cnnc1 | -6.06% (inactive) | 
O=C(Nc1ccn(Cc2ccccc2)n1)c1n[nH]c([N+](=O)[O-])c1Cl |  | 11.2 µM (active)
Cc1nc(NC(=O)c2ccc3c(c2)OCCO3)ccc1Br | -6.43% (inactive) | 
CCCCC(C(=O)OCC(=O)c1ccc(OC)cc1)N1C(=O)c2ccccc2C1=O (stereo unspecified) | 3.78% (inactive) | 
c1csc(-c2nc(-c3ccncc3)no2)c1 | -4.55% (inactive) | 

Compound | activity, negative = inhibition | Potency
O=S(=O)(Nc1ccccn1)c1ccc(Oc2ccccc2)cc1 | 3.87% (inactive) | 
C/C(=N\NC(=O)c1ccccc1C)c1ccc(N2CCOCC2)cc1 | 8.88% (inactive) | 
O=C(Nc1ccc(F)cc1)C(=O)c1cn(CC(=O)N2CCOCC2)c2ccccc12 | 13.1% (inactive) | 
COc1ccc(C(=O)NNC(=S)NC(=O)c2ccccc2)cc1 |  | 8.91 µM (active)
COc1ccc(NC(=O)CN2C(=O)COc3ccc(S(=O)(=O)N4CCOCC4)cc32)cc1 | 2.73% (inactive) | 
Cc1cccc(C(=O)O)c1 | -10% (inactive) | 
COc1cc2[nH]c(=S)n(Cc3ccc(C)o3)c(=O)c2cc1OC |  | 10 µM (active)
COc1cc(Nc2nc3ccc(Cl)cc3n3cnnc23)cc(OC)c1OC | -7.36% (inactive) | 
COc1cc(NC(=S)NCCSc2ccc(C)cc2)cc(OC)c1 |  | 6.31 µM (active)
O=C(CO/N=C/c1ccccc1O)NNC(=O)c1ccccc1Cl |  | 14.1 µM (active)
CC(=O)N1c2ccc(S(=O)(=O)N3CCC(C(=O)NCc4ccc(F)cc4)CC3)cc2CC1C (stereo unspecified) | 24.4% (inactive) | 
CCCCN1CCNC1=S | -7.57% (inactive) | 
COc1ccc(/C=C/c2c(-c3cccc(C)c3)oc3ccc(-c4ccc5c(c4)OCO5)cc23)cc1 | -8.59% (inactive) | 
C/C(=N\NC(=S)NC(C)C)c1ccc(C(C)(C)C)cc1 |  | 3.98 µM (active)
CC[C@]1(c2ccccc2OC)C(=O)N(C(=O)OC)N1C(=O)OC | 0.759% (inactive) | 
CC(=O)Nc1ccc(S(=O)(=O)Oc2ccc(/C=N/N=C3/NC(=O)C(CC(=O)O)S3)cc2)cc1 (stereo unspecified) | -5.43% (inactive) | 
COc1ccc(C(=O)Nc2cccnc2)cc1C(=O)Nc1cccnc1 | -9.29% (inactive) | 
O=C(Nc1ccnc(-c2ccncc2)n1)c1cccs1 | -9.29% (inactive) | 
O=C(CC1CCCCC1)NCc1ccccc1 | 24% (inactive) | 
Cc1cccc(NC(=O)C2CCCN(C(=O)Nc3ccc(F)cc3)C2)c1C (stereo unspecified) | 2.71% (inactive) | 
O=S(=O)(c1cccc(Cn2nnc(-c3ccc(F)cc3)n2)c1)N1CCOCC1 |  | 11.2 µM (active)
COc1ccccc1CN1CCNC(=O)C1CC(=O)N(C)CC1CCOCC1 (stereo unspecified) | -6.75% (inactive) | 
CCc1nnc(NC(=O)c2ccc(S(=O)(=O)NC3CCCCC3)cc2)s1 | 0.424% [at 0.365 µM] (inactive) | 
